Screens (PubChem BioAssay)
Only some compounds are listed: those with a hit (about 19% of all), similar ones and a draw of the others.
DT40 TDP1 CPT: growth inhibition of DT40 Tdp1-/-;hTDP1 cells with camptothecin (screen for TDP1 inhibitors); Potency, µM (titrated, usually from 46.2 µM), without a hit: at the top dose activity change, negative = growth inhibition, actives largely listed as inhibitors; hit rate 12% among 420,000; chicken DT40 Tdp1-/-;hTDP1 cells + 20 nM CPT, ATP luminescence, 48 h; AID 686979; also: potency is read from the fitted curve at half-maximal effect; nearly all actives have a fitted effect of over 55% in size
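Chicken DT40 Tdp1-/- cells complemented with human TDP1, 400 cells/well, exposed to compounds plus 20 nM camptothecin for at least 48 h at 37 C; viability read as ATP content by CellTiter-Glo luminescence.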
Giardia killer: Giardia lamblia killing. Giardia lamblia trophozoite viability. AID 540267. hit rate 0.15% among 340,000. activity change, % at 7.66 µM, hits read low; in the data active = activity change below about -80%; inconclusive = between about -30% and that limit;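 also: parasites exposed to compound for two days anaerobically before the ATP read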
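Giardia lamblia trophozoites (100 cells/well) were incubated with compounds for 48 h at 37 deg C under anaerobic conditions. Viability was read as ATP content by one-step luminescence after 15-30 min at room temperature.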
IL-1B inflam inh: inhibitors of inflammasome signaling (IL-1 beta secretion); THP-1 LPS/ATP IL-1B secretion, AlphaLISA, 16 h; active compounds read low; activity change, % at 57.5 µM; hit rate 4.7% among 360,000; AID 743279; in the data active = activity change below about -50%; inconclusive = mostly about -30% to -49%
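THP-1 cells pretreated 1 hr with compounds (up to 57.5 uM final), then stimulated with LPS (250 ng/mL final) plus ATP (1.25 mM final); secreted IL-1B measured by AlphaLISA after 16 hr, decreased signal indicating inhibition.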
TDP1 inh: TDP1 (human) enzyme inhibition; AID 485290; recombinant TDP1, AlphaScreen DNA substrate cleavage; Potency, µM (doses to about 130 µM), for the others: top-dose activity change, negative = inhibition, actives largely listed as inhibitors; hit rate 0.28% among 350,000; also: potency is read from the fitted curve at half-maximal effect; nearly all actives have a fitted effect of over 40% in size
Target sequence (Q9NUW8 whole entry, looked up): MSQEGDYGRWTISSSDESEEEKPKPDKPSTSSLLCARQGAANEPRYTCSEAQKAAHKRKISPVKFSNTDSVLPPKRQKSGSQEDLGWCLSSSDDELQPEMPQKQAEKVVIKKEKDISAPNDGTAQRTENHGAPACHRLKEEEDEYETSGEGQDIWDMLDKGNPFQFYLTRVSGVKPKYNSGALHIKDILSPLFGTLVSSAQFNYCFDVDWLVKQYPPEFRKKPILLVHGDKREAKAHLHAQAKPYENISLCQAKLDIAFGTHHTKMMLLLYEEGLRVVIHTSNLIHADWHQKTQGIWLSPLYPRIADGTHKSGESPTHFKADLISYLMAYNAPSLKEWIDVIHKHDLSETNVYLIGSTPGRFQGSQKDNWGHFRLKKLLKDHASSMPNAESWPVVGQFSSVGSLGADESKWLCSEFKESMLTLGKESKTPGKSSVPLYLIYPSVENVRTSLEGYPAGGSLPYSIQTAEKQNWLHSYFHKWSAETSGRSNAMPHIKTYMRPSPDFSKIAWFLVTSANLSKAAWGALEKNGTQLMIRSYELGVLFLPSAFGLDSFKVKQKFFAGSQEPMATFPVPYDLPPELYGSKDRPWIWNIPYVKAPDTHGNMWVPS
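Enzyme-compound mixtures sat 15 min at room temperature, followed by a 5 min reaction with 15 nM final substrate and 10 min with AlphaScreen beads. Recombinant human Tdp1 was used at 1 nM final.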
ELG1 DNA repair: ELG1-dependent DNA repair inhibition; HEK293T ELG1-luciferase reporter, luminescence, 16 h; DNA damage induced by 5-fluorouridine; Potency, µM (titrated, usually from 46.1 µM), inactives show top-dose activity change, negative = inhibition, actives largely listed as inhibitors; hit rate 2.3% among 330,000; AID 504467; also: potency is read from the fitted curve at half-maximal effect; nearly all actives have a fitted effect of over 55% in size
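Step one: seed 2,000 cells per well. Step two: pin-transfer compound or DMSO alongside 5-fluorouridine. Step three: incubate 16 hr, 37 °C, 5% CO2. Step four: add ONE-Glo, wait 30 min, read luminescence.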
TDP1 cell noCPT: qHTS for Inhibitors of human tyrosyl-DNA phosphodiesterase 1 (TDP1): qHTS in cells in absence of CPT; DT40 Tdp1-/- hTDP1 cells, no CPT, ATP luminescence, 48 h; Potency, µM (highest dose often 46.2 µM), for the others: at the top dose activity change, negative = growth inhibition, actives largely listed as inhibitors; AID 686978, 2013; hit rate 15% among 420,000; also: potency is read from the fitted curve at half-maximal effect; nearly all actives have a fitted effect of over 55% in size
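DT40 Tdp1-/-;hTDP1 cells, no CPT (DMSO vehicle only), 400 cells/well; compounds pin-transferred; ≥48 hr, 37 °C; CellTiter-Glo 30 min RT dark, luminescence read.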
* hit, by the source's call; ? = inconclusive; . = not tested or not shown; [ ] = remark or other dose. Unless noted, calls follow the shape of the dose curve; as a rule, active = well fitted curve in the direction sought with a large enough effect; inconclusive = small, poorly fitted or top-dose-only effect, or another doubt; inactive = no such curve, though single readings can be large; an effect the other way counts as inactive or inconclusive. % is scaled to controls: 0 for no effect and ±100 for the full control effect.

SMILES	DT40 TDP1 CPT	Giardia killer	IL-1B inflam inh	TDP1 inh	ELG1 DNA repair	TDP1 cell noCPT
COc1c(Cl)cc(C(=O)Nc2ccccc2-c2ccccc2)cc1Cl	?	-8.2	?	0.0%	10.5%	29.1µM*
CC(C)(C)C1CCC(=O)N(CCSc2ccccc2)CC1 (stereo not given)	?	-15.4	119.9	.	?	?
Cc1ccc(C(C[N+](=O)[O-])Sc2ccc(N)cc2)cc1 (stereo not given)	4.11µM*	-5.3	.	10.1%	?	6.51µM*
O=C(CCCc1ccccc1)Nc1ccnn1C1CCN(Cc2ccccc2)CC1	?	-25.1	-12.4	5.6%	-12.4%	?
COc1ccccc1CN(Cc1c(Cl)cccc1Cl)S(=O)(=O)c1ccc(Br)cc1	16.4µM*	.	.	10.4%	.	20.6µM*
CCOC(=O)c1c(NC(=O)CN2CCCCC2)sc2c1CCN(C(=O)OCC)C2	?	6.6	-85.7*	0.0%	?	?
Cn1c(=O)c(-c2ccc(Cl)cc2)nc2cnc(N3CCOCC3)nc21	4.1%	.	.	.	.	0.7%
Cc1cc(C)c(C(=O)NCc2nc(-c3cccc(NC(=O)C4CCCN(C)C4)c3)oc2C)[nH]1 (stereo not given)	-1.9%[9.04 µM]	.	.	.	.	?
CCOC(=O)C1(C)CCN1C(=O)c1ccc(-c2ccccc2)cc1 (stereo not given)	-82.1%	.	0.3	.	.	14.6µM*
CC(Sc1ccccc1)C(=O)N1CCN(S(=O)(=O)c2cccc(Br)c2)CC1 (stereo not given)	0.2%	5.5	8.5	11.2%	-21.5%	-26.1%
COc1ccc(CCNC2=C(Cl)C(=O)N(CCc3ccccc3)C2=O)cc1OC	?	-15.3	-0.2	0.9%	?	20.6µM*
CC1CCN(C(=O)c2ncn3c2c(=O)[nH]c2cccnc23)CC1	-6.2%	.	8.2	.	.	-22.0%
Cc1ccc(/C=C/S(=O)(=O)Nc2ccc(C)cc2)cc1	3.7%	-10.4	-3.7	-8.8%	9.0%	-4.4%
CCN(Cc1ccc(N(C)C)cc1)C(C)C(=O)Nc1ccc(S(=O)(=O)N2CCCC2)cc1 (stereo not given)	-29.1%	2.2	-14.5	9.3%	9.0%	-0.8%
Cc1nc(SCC(=O)Nc2ccc3c(c2)OCO3)c(C#N)c2c1CCCC2	20.6µM*	7.5	-22.4	0.0%	2.9%	18.4µM*
O=C(NCCCN1CCCCC1)c1cc(Sc2ccc(Cl)cc2)nc2ccccc12	16.4µM*	.	.	0.0%	.	23.1µM*
CCCCNc1c(-c2ccc(OC)c(SC3CCCCC3)c2)nc2ccc(Cl)cn12	20.6µM*	1.6	-26.8	-1.1%	-23.0%	23.1µM*
O=C(COc1ccccc1)NCC1CCCO1 (stereo not given)	0.5%	-8.7	12.7	1.0%[56.1 µM]	16.7%	-1.6%
Cc1cccc2nc(CSc3nc4[nH]ncc4c(=O)n3-c3ccccc3Cl)cc(=O)n12	14.6µM*	-4.8	-6.0	5.3%	-20.1%	20.6µM*
COc1cc(OC)cc(-c2c(Sc3ccccc3)c3cc(-c4ccc5c(c4)OCCO5)ccc3n2C)c1	-18.7%	.	9.1	.	.	-27.9%
NC(=O)c1ccc(S(=O)(=O)N2CCSCC2)cc1	-8.7%	2.3	21.8	1.2%	-9.9%	3.5%
O=C1/C(=C\c2ccc([N+](=O)[O-])cc2)CCc2ccccc21	-29.7%	-90.8*	?	5.4%	?	?
O=[N+]([O-])c1ccc(-c2csc(Nc3ccccc3)[n+]2Cc2ccccc2)cc1	20.6µM*	-17.9	-7.1	5.4%	?	20.6µM*
COc1ccc(S(=O)(=O)Nc2ccc3c(c2)n(C)c(=O)n3C)cc1	1.3%	-4.3	-2.6	-5.1%	?	-8.6%
O=c1cc(/C=C/c2ccccc2)oc2ccccc12	16.4µM*	-6.0	-11.2	0.0%	?	?
CC(C)(C)c1ccc(C(=O)N2CCC(NC(=O)c3ccccc3)CC2)cc1	14.6µM*	-22.6	6.9	.	-10.0%	?
NC(C(=O)O)C1ON=C(Cl)C1O (stereo not given)	5.8µM*	?	56.0	.	.	5.8µM*
